# Source: PubChem BioAssay (Tox21)
# A number with no mark means an inactive call. Records with an inconclusive call do not appear. A call without a number means that no potency is given here. Activity calls are given as the source filed them. The call rests on the fitted dose curve; in most records, active means well fitted curve in the direction sought with a large enough effect in the repeat runs; inconclusive means weak or mixed curves; inactive means no such curve, though single readings can be large; an effect the other way counts as inactive or inconclusive.
# Columns and labels:
# [1] = Human pregnane X receptor (PXR) small molecule agonists, qHTS cell viability counter screen (AID 1346977); further: nearly all actives have a fitted effect of over 50% in size
# Summary of the method: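 HepG2 cells stably carrying the PXR-Luc reporter are cultured with 5% charcoal-stripped FBS and treated with compounds for 24hr. CellTiter-Fluor is added at 23hr and fluorescence is read after 1hr.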
# [2] = Caspase-3/7 induction in HepG2 cells by small molecules, qHTS assay (AID 1346978); further: nearly all actives have a fitted effect of over 15% in size
# Summary of the method: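 Wild-type HepG2 cells (2,000/well) were settled 5 h at 37 C, 5% CO2, then exposed to compounds in DMSO for 17 h. Caspase-3/7 activity was read by luminescence 30 min after adding Caspase-Glo 3/7 reagent at room temperature.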
# [3] = Caspase-3/7 induction in CHO-K1 cells by small molecules, qHTS cell viability counter screen (AID 1346979); further: nearly all actives have a fitted effect of over 35% in size
# Summary of the method: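 Seeding: 1,500 CHO-K1 cells/well. Rest: 5hr, 37C. Treatment: compounds in DMSO, 16hr. Read: CellTiter-Fluor, 1hr, fluorescence.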
# [4] = Caspase-3/7 induction in CHO-K1 cells by small molecules, qHTS assay (AID 1346980); further: nearly all actives have a fitted effect of over 15% in size
# Summary of the method: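 Wild-type cells were seeded at 1,500 per well and settled 5 hr at 37 C, 5% CO2, then exposed to DMSO-dissolved compounds for 17 hr. Caspase-Glo 3/7 reagent was added, and luminescence was read after 30min at room temperature.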
# [5] = Caspase-3/7 induction in HepG2 cells by small molecules, qHTS cell viability counter screen (AID 1346981); further: series mostly up to about 92 µM; nearly all actives have a fitted effect of over 30% in size
# Summary of the method: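 Fluorescence read-out of live-cell protease activity (CellTiter-Fluor) after 1 hr with reagent. This was measured in the same wells as the caspase-3/7 luminescence, on HepG2 cells exposed to DMSO-dissolved compounds for 16 hr at 37 C.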
# [6] = target: Nuclear receptor subfamily 1 group I member 2 (Homo sapiens) (UniProt O75469); experiment: Human pregnane X receptor (PXR) small molecule agonists, qHTS assay (AID 1346982); further: nearly all actives have a fitted effect of over 35% in size; further: potency means the concentration at half of the fitted maximal effect
# Summary of the method: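 HepG2 PXR-Luc reporter line, 5% charcoal-stripped FBS; 5 hr pre-incubation, compound (DMSO) 24 hr at 37 C/5% CO2; ONE-Glo 30 min RT; luminescence read-out.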
# [7] = target: Nuclear receptor subfamily 1 group I member 2 (Rattus norvegicus) (UniProt Q9R1A7); experiment: Rat pregnane X receptor (rPXR) activation by small molecules, qHTS assay (AID 1346983); conditions: rPXR luciferase reporter cells, One-Glo luminescence, 24 h; hits give high values; further: nearly all actives have a fitted effect of over 20% in size
# Summary of the method: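 Cell-based rPXR luciferase reporter assay, 2,000 cells per well, rested 5hr at 37 C before compound addition in DMSO, then 24 hr at 37 C. One-Glo reagent was added and luminescence read after 30 min at room temperature.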
# [8] = target: Nuclear receptor subfamily 1 group I member 2 (Homo sapiens) (UniProt O75469); experiment: CYP3A4 induction through human pregnane X receptor (PXR) by small molecules, qHTS assay (AID 1346984); further: nearly all actives have a fitted effect of over 40% in size; further: potency means the concentration at half of the fitted maximal effect
# Summary of the method: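 HepG2-derived DPX-2 line carrying PXR plus a CYP3A4-promoter luciferase reporter; cells plated 5 hr, compound-exposed 24 hr at 37C. CYP3A4 activity probed with 3uM (final) Luciferin-IPA for 3hr, then luciferase read after One-Glo.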
# [9] = target: Nuclear receptor subfamily 1 group I member 2 (Homo sapiens) (UniProt O75469); experiment: Human pregnane X receptor (PXR) activation by small molecules, qHTS assay (AID 1346985); further: nearly all actives have a fitted effect of over 40% in size
# Summary of the method: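 DPX-2 cells (HepG2 co-transfected with a PXR response element and a CYP3A4-promoter luciferase construct) were seeded at 2,000 per well, rested 5 hr at 37C, then exposed to DMSO-dissolved compounds for 24 hr. Activation was read as luciferase luminescence.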
# [10] = target: Cytochrome P450 2D6 (Homo sapiens) (UniProt P10635); experiment: Cytochrome P450 Family 2 Subfamily D Member 6 (CYP2D6) small molecule antagonists: luciferase reporter qHTS assay (AID 1671196); further: nearly all actives have a fitted effect of over 50% in size; further: potency means the concentration at half of the fitted maximal effect; on activity change, negative = inhibition: series mostly up to about 120 µM
# Summary of the method: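 Luminogenic proluciferin substrate, CYP2D6 enzyme; 10 min RT preincubation with compound, NADPH regeneration system added, 1 h RT. Stop/detection reagent, 20 min RT, luminescence read (RLU). Signal proportional to CYP activity.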
# [11] = target: Cytochrome P450 2C19 (Homo sapiens) (UniProt P33261); experiment: Cytochrome P450 Family 2 Subfamily C Member 19 (CYP2C19) small molecule antagonists: luciferase reporter qHTS assay (AID 1671197); further: nearly all actives have a fitted effect of over 65% in size; further: potency means the concentration at half of the fitted maximal effect; on activity change, negative = inhibition: series mostly up to about 120 µM
# Summary of the method: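 Light output is proportional to CYP2C19 activity: proluciferin substrate is converted to luciferin, then detected by a luciferin detection reagent that also stops the 1 h, 37C NADPH-driven reaction. Ketoconazole serves as positive control.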
# [12] = target: Cytochrome P450 1A2 (Homo sapiens) (UniProt P05177); experiment: Cytochrome P450 Family 1 Subfamily A Member 2 (CYP1A2) small molecule antagonists: luciferase reporter qHTS assay (AID 1671199); further: nearly all actives have a fitted effect of over 50% in size; further: potency means the concentration at half of the fitted maximal effect; on activity change, negative = inhibition: series mostly up to about 120 µM
# Summary of the method: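 Luminescence readout (relative luminescence units) after luciferin detection reagent, 20 min RT. Preceded by 1 h room-temperature CYP1A2 reaction with NADPH regeneration solution following 10 min compound preincubation with enzyme and proluciferin substrate. Furafylline positive control.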
# [13] = target: Cytochrome P450 3A4 (Homo sapiens) (UniProt P08684); experiment: Cytochrome P450 Family 3 Subfamily A Member 4 (CYP3A4) small molecule antagonists: luciferase reporter qHTS assay (AID 1671201); further: series mostly up to about 120 µM; nearly all actives have a fitted effect of over 50% in size
# Summary of the method: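 Enzyme and proluciferin substrate are mixed with test chemicals for 10 min, then NADPH regeneration system drives turnover for 1 h at room temperature. A detection reagent halts the reaction; luminescence after 20 min gives relative activity.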
# [14] = target: Cytochrome P450 2C9 (Homo sapiens) (UniProt P11712); experiment: Cytochrome P450 Family 2 Subfamily C Member 9 (CYP2C9) small molecule antagonists: luciferase reporter qHTS assay (AID 1671198); further: nearly all actives have a fitted effect of over 50% in size; further: potency means the concentration at half of the fitted maximal effect; on activity change, negative = inhibition: series mostly up to about 120 µM
# Summary of the method: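 CYP2C9 activity was measured with a P450-Glo proluciferin substrate. Enzyme–substrate mix was held with compound for 10 min at room temperature, then NADPH regeneration solution was added for 1 h at 37C. Luciferin product was read as luminescence.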
# [15] = target: Voltage-gated inwardly rectifying potassium channel KCNH2 (Homo sapiens) (UniProt Q12809); experiment: Human Ether-a-go-go-Related Gene (hERG) channel small molecule antagonists: fluorescence cell-based qHTS assay (AID 1671200)
# Summary of the method: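 First, 1000 cells per well are seeded and cultured overnight at 37 C. Next, FluxOR II dye is loaded for 1 h at room temperature, protected from light. After 10 more minutes, stimulus is added and fluorescence is read.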
# Chain of Cytochrome P450 2C19 (Homo sapiens) (P33261 whole entry, looked up): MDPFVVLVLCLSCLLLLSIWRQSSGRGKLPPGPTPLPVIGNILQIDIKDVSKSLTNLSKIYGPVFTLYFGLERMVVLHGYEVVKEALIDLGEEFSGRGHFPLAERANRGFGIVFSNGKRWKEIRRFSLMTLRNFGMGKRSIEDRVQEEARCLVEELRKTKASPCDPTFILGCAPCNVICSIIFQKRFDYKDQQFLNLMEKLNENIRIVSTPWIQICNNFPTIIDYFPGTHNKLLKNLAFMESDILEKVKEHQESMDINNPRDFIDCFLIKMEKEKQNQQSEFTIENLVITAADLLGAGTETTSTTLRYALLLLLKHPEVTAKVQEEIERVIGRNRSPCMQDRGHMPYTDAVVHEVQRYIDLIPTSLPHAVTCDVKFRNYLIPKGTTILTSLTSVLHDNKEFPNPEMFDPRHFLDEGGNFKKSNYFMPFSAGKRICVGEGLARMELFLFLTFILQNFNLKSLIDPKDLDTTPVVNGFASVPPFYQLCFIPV
# Chain of Cytochrome P450 3A4 (Homo sapiens) (P08684 whole entry, looked up): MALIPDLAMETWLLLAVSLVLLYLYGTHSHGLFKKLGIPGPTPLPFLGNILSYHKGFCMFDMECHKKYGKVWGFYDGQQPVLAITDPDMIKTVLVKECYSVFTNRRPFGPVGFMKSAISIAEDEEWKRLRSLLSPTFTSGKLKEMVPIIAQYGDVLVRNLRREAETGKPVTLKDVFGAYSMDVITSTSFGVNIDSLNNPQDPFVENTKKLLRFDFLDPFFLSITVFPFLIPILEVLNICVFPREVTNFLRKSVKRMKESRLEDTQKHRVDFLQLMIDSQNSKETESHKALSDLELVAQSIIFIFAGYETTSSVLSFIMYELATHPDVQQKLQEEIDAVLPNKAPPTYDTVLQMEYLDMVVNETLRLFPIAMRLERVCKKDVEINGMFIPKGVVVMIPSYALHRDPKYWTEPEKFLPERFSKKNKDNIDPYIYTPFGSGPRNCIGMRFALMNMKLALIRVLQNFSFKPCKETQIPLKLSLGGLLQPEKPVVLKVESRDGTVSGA
# Chain of Nuclear receptor subfamily 1 group I member 2 (Rattus norvegicus) (Q9R1A7 whole entry, looked up): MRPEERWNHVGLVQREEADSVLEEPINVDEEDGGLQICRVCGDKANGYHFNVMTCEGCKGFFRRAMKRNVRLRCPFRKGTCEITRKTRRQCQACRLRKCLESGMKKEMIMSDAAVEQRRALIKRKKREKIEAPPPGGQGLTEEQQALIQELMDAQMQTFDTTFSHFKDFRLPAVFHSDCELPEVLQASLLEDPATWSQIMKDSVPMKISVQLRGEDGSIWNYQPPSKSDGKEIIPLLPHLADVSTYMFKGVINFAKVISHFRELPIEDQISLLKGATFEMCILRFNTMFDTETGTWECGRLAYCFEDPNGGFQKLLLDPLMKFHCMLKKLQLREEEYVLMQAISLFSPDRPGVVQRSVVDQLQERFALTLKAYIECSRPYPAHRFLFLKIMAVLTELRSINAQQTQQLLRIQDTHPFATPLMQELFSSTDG
# Chain of Cytochrome P450 2D6 (Homo sapiens) (P10635 whole entry, looked up): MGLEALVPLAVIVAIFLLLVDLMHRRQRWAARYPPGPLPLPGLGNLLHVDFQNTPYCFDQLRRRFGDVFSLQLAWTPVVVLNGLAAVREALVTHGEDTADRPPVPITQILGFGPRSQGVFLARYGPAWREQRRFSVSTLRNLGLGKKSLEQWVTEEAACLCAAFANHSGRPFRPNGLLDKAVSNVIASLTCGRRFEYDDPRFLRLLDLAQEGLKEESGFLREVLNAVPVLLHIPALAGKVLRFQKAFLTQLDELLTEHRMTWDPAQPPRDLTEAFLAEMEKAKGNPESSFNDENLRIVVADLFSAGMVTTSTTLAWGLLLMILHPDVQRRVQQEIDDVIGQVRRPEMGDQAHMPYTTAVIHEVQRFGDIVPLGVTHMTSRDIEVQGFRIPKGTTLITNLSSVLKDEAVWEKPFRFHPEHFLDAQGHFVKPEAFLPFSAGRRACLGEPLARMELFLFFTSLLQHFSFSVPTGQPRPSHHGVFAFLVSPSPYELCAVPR
# Chain of Cytochrome P450 1A2 (Homo sapiens) (P05177 whole entry, looked up): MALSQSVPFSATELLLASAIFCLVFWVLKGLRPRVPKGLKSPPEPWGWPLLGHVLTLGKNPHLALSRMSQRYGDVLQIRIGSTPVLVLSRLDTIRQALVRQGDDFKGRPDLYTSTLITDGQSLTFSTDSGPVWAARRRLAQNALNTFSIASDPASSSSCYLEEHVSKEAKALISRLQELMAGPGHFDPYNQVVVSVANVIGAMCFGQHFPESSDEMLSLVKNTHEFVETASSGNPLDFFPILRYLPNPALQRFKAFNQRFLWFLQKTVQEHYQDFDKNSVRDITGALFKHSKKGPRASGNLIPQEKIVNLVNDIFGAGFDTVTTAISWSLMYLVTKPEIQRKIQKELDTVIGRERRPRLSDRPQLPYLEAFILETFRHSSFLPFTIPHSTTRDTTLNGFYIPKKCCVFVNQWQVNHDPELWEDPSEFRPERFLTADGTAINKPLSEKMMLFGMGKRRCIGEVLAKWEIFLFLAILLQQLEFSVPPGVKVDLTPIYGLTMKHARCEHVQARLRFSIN
# Chain of Voltage-gated inwardly rectifying potassium channel KCNH2 (Homo sapiens) (Q12809 whole entry, looked up): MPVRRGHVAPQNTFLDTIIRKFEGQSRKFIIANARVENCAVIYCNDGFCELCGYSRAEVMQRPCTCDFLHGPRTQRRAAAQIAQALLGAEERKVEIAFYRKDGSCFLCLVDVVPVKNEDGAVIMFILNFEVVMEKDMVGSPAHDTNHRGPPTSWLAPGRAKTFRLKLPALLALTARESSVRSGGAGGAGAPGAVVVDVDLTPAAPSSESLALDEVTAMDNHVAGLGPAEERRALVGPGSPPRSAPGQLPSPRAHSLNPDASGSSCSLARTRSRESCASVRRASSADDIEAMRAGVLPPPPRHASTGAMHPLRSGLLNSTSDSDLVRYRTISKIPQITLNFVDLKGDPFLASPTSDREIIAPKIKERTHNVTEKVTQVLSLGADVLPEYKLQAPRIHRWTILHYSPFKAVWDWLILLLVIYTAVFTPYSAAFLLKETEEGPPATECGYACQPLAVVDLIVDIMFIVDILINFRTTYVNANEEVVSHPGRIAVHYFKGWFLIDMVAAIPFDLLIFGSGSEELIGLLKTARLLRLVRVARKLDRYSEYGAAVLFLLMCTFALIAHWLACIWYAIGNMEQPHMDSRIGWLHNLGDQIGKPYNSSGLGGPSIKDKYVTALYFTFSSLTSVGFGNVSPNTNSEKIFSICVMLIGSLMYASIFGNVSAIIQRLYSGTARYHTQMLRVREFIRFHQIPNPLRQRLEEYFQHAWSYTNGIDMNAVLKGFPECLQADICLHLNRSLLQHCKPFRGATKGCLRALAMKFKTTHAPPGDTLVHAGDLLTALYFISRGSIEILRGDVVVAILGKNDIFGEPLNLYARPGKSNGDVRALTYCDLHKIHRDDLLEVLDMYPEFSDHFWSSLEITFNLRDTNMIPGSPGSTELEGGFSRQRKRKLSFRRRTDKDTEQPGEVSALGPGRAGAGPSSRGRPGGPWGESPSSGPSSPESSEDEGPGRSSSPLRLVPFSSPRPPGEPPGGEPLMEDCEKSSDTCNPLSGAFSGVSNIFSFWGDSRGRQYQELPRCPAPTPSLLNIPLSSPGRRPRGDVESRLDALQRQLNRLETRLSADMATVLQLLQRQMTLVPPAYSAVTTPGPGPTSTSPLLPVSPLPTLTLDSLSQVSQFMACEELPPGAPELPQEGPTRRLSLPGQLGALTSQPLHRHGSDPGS
# Chain of Cytochrome P450 2C9 (Homo sapiens) (P11712 whole entry, looked up): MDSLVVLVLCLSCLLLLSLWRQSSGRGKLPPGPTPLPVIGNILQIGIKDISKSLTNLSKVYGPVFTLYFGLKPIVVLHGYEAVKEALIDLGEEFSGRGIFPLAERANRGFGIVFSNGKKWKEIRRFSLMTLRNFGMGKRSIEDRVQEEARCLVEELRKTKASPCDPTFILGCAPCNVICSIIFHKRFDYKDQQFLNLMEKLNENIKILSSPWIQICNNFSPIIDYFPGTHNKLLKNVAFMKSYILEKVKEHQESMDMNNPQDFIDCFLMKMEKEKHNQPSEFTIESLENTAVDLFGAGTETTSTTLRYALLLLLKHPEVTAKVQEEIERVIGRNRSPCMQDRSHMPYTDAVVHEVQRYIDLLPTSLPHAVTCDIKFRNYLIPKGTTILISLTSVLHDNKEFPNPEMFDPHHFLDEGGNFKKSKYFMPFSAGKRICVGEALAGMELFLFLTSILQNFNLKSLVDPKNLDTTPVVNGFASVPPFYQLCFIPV
# Chain of Nuclear receptor subfamily 1 group I member 2 (Homo sapiens) (O75469 whole entry, looked up): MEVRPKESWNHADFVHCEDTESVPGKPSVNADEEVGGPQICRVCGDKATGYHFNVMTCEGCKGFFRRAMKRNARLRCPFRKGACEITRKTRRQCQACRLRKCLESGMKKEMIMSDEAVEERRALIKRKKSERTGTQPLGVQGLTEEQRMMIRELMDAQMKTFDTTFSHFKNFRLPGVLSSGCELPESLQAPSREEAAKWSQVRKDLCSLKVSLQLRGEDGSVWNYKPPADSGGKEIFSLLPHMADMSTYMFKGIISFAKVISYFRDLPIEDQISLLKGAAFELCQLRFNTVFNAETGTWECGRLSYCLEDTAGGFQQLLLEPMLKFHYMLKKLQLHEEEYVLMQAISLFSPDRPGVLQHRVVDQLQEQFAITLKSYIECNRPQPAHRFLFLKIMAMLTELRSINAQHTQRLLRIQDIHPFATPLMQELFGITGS
smiles,measurement,setting,value
COP(=O)(OC)OC(c1ccc(Cl)cc1)P(=O)(OC)OC (stereo not given),Potency,[1],inactive
same,Potency,[2],inactive
same,Potency,[3],inactive
same,outcome,[4],inactive
same,Potency,[5],inactive
same,Potency,[6],inactive
same,max activation,[7],4.37%
same,Potency,[8],inactive
same,Potency,[9],inactive
same,Potency,[10],inactive
same,Potency,[11],inactive
same,Potency,[12],inactive
same,Potency,[13],inactive
Cc1ccsc1/C=C/C1=NCCCN1C,Potency,[1],inactive
same,Potency,[2],inactive
same,Potency,[3],inactive
same,outcome,[4],inactive
same,Potency,[5],inactive
same,Potency,[6],inactive
same,max activation,[7],-1.84%
same,Potency,[8],inactive
same,Potency,[9],inactive
same,Potency,[11],inactive
same,Potency,[13],inactive
Cc1nc2n(c(=O)c1CCN1CCC(c3noc4cc(F)ccc34)CC1)CCC[C@H]2O,"activity change, negative = cytotoxicity",[1],-2.46% [at 19 µM]
same,caspase activation,[2],0.536% [at 19 µM]
same,"activity change, negative = cytotoxicity",[3],8.49% [at 19 µM]
same,caspase-3/7 activation,[4],0.349% [at 19 µM]
same,"activity change, negative = cytotoxicity",[5],0.92% [at 19 µM]
same,activation,[6],13.9% [at 19 µM]
same,Potency,[10],6.01 µM (active)
same,"activity change, negative = inhibition",[11],18.1% [at 23.6 µM]
same,"activity change, negative = inhibition",[14],0.924% [at 23.6 µM]
same,"activity change, negative = inhibition",[13],3.18% [at 23.6 µM]
COC(=O)[C@@H]1[C@H]2C[C@H]3c4[nH]c5ccccc5c4CCN3C[C@@H]2CC[C@@H]1O,Potency,[1],inactive
same,Potency,[2],inactive
same,Potency,[3],inactive
same,outcome,[4],inactive
same,Potency,[5],inactive
CC(=O)NCCCCCC(=O)O,Potency,[1],inactive
same,Potency,[2],inactive
same,Potency,[3],inactive
same,outcome,[4],inactive
same,Potency,[5],inactive
same,Potency,[6],inactive
same,max activation,[7],0.55%
same,Potency,[8],inactive
same,Potency,[9],inactive
same,Potency,[10],inactive
same,Potency,[11],inactive
same,Potency,[12],inactive
same,Potency,[15],inactive
same,Potency,[13],inactive
C[C@@H](Oc1ccc(CNC(=O)c2cccnc2Oc2ccc3c(c2)OCO3)c(F)c1)C(=O)O,Potency,[1],inactive
same,Potency,[2],inactive
same,Potency,[3],inactive
same,outcome,[4],inactive
same,Potency,[5],inactive
same,Potency,[6],inactive
same,Potency,[10],inactive
same,Potency,[11],inactive
same,Potency,[12],inactive
same,Potency,[15],inactive
CCC(C)(CCC(C)C)C(=O)O (stereo not given),Potency,[1],inactive
same,Potency,[2],inactive
same,Potency,[3],inactive
same,outcome,[4],inactive
same,Potency,[5],inactive
same,Potency,[6],inactive
same,Potency,[10],28.3 µM (active)
same,Potency,[11],inactive
same,Potency,[14],35.6 µM (active)
same,Potency,[12],inactive
same,Potency,[15],inactive
CCOC(=O)[C@H](CCc1ccccc1)N[C@@H](C)C(=O)N1C(=O)N(C)C[C@H]1C(=O)O,Potency,[1],inactive
same,Potency,[2],inactive
same,Potency,[3],inactive
same,outcome,[4],inactive
same,Potency,[5],inactive
same,Potency,[6],inactive
same,max activation,[7],-1.3%
same,Potency,[8],inactive
same,Potency,[9],inactive
same,Potency,[10],inactive
same,Potency,[11],inactive
same,Potency,[12],inactive
same,Potency,[15],inactive
same,Potency,[13],inactive
C=COCCOCCOCCOC=C,Potency,[1],inactive
same,Potency,[2],inactive
same,Potency,[3],inactive
same,outcome,[4],inactive
same,Potency,[5],inactive
same,Potency,[6],inactive
same,Potency,[10],inactive
same,Potency,[11],79.6 µM (active)
same,Potency,[14],inactive
same,Potency,[12],35.6 µM (active)
same,Potency,[15],inactive
CN(C)C(=O)CNC(=O)Cc1ccccc1,Potency,[1],inactive
same,Potency,[2],inactive
same,Potency,[3],inactive
same,outcome,[4],inactive
same,Potency,[5],inactive
same,Potency,[6],inactive
same,Potency,[10],inactive
same,Potency,[11],inactive
same,Potency,[14],inactive
same,Potency,[12],inactive
COCCOCCOCCOCCOCCO,Potency,[1],inactive
same,Potency,[2],inactive
same,Potency,[3],inactive
same,outcome,[4],inactive
same,Potency,[5],inactive
same,Potency,[6],inactive
same,Potency,[10],inactive
same,Potency,[11],inactive
same,Potency,[14],inactive
same,Potency,[15],inactive
NS(=O)(=O)c1ccc(NC(=O)CCC(=O)O)cc1,Potency,[1],inactive
same,Potency,[2],inactive
same,Potency,[3],inactive
same,outcome,[4],inactive
same,Potency,[5],inactive
same,Potency,[6],inactive
same,max activation,[7],-2.26%
same,Potency,[8],inactive
same,Potency,[9],inactive
same,Potency,[10],inactive
same,Potency,[11],inactive
same,Potency,[14],inactive
same,Potency,[15],inactive
same,Potency,[13],inactive
COc1ccc(-c2cc(=O)c3c(O)cc(O[C@@H]4O[C@H](CO[C@@H]5O[C@@H](C)[C@H](O)[C@@H](O)[C@H]5O)[C@@H](O)[C@H](O)[C@H]4O)cc3o2)cc1O,Potency,[1],inactive
same,Potency,[2],inactive
same,Potency,[3],inactive
same,outcome,[4],inactive
same,Potency,[5],inactive
same,Potency,[6],inactive
same,max activation,[7],-2.2%
same,Potency,[8],12.6 µM (active)
same,Potency,[9],inactive
same,Potency,[10],inactive
same,Potency,[11],inactive
same,Potency,[12],inactive
same,Potency,[15],inactive
C=C1CC/C=C(\C)CC[C@@H]2[C@@H]1CC2(C)C,Potency,[1],inactive
same,Potency,[2],inactive
same,Potency,[3],inactive
same,outcome,[4],inactive
same,Potency,[5],inactive
same,Potency,[6],inactive
same,Potency,[10],inactive
same,Potency,[11],inactive
same,Potency,[14],inactive
same,Potency,[12],inactive
Cc1cc2cc3c(C)cc(=O)oc3c(C)c2o1,Potency,[1],inactive
same,Potency,[2],inactive
same,Potency,[3],inactive
same,outcome,[4],inactive
same,Potency,[5],inactive
same,Potency,[6],5.96 µM (active)
same,max activation,[7],1.62%
same,Potency,[8],inactive
same,Potency,[9],inactive
same,Potency,[10],inactive
same,Potency,[11],inactive
same,Potency,[14],inactive
same,Potency,[12],6.45 µM (active)
CN(C)c1ccc(C=O)cc1,Potency,[1],inactive
same,Potency,[2],inactive
same,Potency,[3],inactive
same,outcome,[4],inactive
same,Potency,[5],inactive
same,Potency,[6],inactive
same,Potency,[10],inactive
same,Potency,[11],79.6 µM (active)
same,Potency,[14],35.6 µM (active)
same,Potency,[12],35.6 µM (active)
same,Potency,[15],inactive
same,Potency,[13],inactive
ClCCCl,Potency,[1],inactive
same,Potency,[2],inactive
same,Potency,[3],inactive
same,outcome,[4],inactive
same,Potency,[5],inactive
same,Potency,[6],inactive
same,Potency,[10],inactive
same,Potency,[11],inactive
same,Potency,[14],inactive
same,Potency,[12],inactive
same,Potency,[13],inactive
O=C1c2ccccc2C(=O)C1c1ccccc1,Potency,[1],inactive
same,Potency,[2],inactive
same,Potency,[3],inactive
same,outcome,[4],inactive
same,Potency,[5],inactive
same,Potency,[6],inactive
same,max activation,[7],-1.16%
same,Potency,[8],inactive
same,Potency,[9],inactive
same,Potency,[10],inactive
same,Potency,[12],inactive
same,Potency,[15],inactive
same,Potency,[13],inactive
COc1nccnc1NS(=O)(=O)c1ccc(N)cc1,Potency,[1],inactive
same,Potency,[2],inactive
same,Potency,[3],inactive
same,outcome,[4],inactive
same,Potency,[5],inactive
same,Potency,[6],inactive
same,max activation,[7],3.09%
same,Potency,[8],inactive
same,Potency,[9],inactive
same,Potency,[10],inactive
same,Potency,[11],inactive
same,Potency,[14],inactive
same,Potency,[12],inactive
same,Potency,[15],inactive
same,Potency,[13],inactive
